The text below walks through data of ChEMBL document CHEMBL4513149, “CO-ADD screening of MMV (CH) - MMV compounds” (2021).

Broadly, the Inhibition is the drop in the measured response relative to a control, in per cent.

The subject of one assay is Staphylococcus aureus. Particulars: Concentration 20 uM; ASSAY_TEST Inhibition of Bacterial Growth; detection method Absorption (OD600); MEDIA CAMHB; plate type 384well; NBS; CORNING #3640; time 18 hr.
Another assay deals with Escherichia coli. Particulars: Concentration 20 uM; ASSAY_TEST Inhibition of Bacterial Growth; detection method Absorption (OD600); MEDIA CAMHB; plate type 384well; NBS; CORNING #3640; time 18 hr.

Entries with a potency or affinity are not part of this list.

As to `Cn1ncc2c(N3CCOCC3)nc(NCCc3c[nH]c4ccccc34)nc21` [TDR79432], the Inhibition in the assay with Staphylococcus aureus was 12.92%; in the assay with Escherichia coli, -1.67%.

Turning to `COc1ccc(Cn2cnc3c(-c4ccco4)nc(Cl)nc32)cc1`, the Inhibition came out at 20.69% with Staphylococcus aureus and 10.18% with Escherichia coli.

With `Cc1cc(Cl)c(S(=O)(=O)N2CCCC2)cc1OCC(=O)NC1CCCCC1`, the Inhibition is reported as 7.56% with Staphylococcus aureus and 0.73% in the assay on Escherichia coli.

In the case of `Nc1nc(N)c2c3c(sc2n1)CN(Cc1ccccc1)CC3`, the figures for the Inhibition in the assay with Staphylococcus aureus and in the assay on Escherichia coli were 15.72% and 6.81%, respectively.

For the molecule `Brc1c(-c2ccc3c(c2)OCO3)nc2ncccn12`, the values for the Inhibition with Staphylococcus aureus and in the assay with Escherichia coli were 14.85% and 5.08%, respectively.

Take `COC(=O)c1c(NC(=O)c2cc3ccccc3oc2=O)sc2c1CCN(Cc1ccccc1)C2`: the results for the Inhibition in the assay on Staphylococcus aureus and in the assay with Escherichia coli were 19.04% and 12.69%, respectively.

For `CN1CCC(NCc2cccc(-c3ccc(S(=O)(=O)NCc4ccccc4)cc3)c2)CC1`, the Inhibition in the assay with Staphylococcus aureus is 14.84%; in the assay on Escherichia coli it was 4.63%.

For `Nc1ncc(Br)cc1-c1nc2cc(Cl)cnc2[nH]1`, the Inhibition with Staphylococcus aureus is listed as 26.53%; with Escherichia coli, 12.85%.

Turning to `COc1ccc(C2CC(c3cccs3)=NN2C(=O)c2ccco2)cc1OC` (stereo unspecified), the Inhibition in the assay on Staphylococcus aureus was found to be 19.66%; in the assay with Escherichia coli, 11.75%.

As to `CCOC(=O)c1cc(-c2csc(Nc3c(C)cc(C)cc3C)n2)on1`, the Inhibition is listed as 5.55% in the assay with Staphylococcus aureus and 5.47% in the assay with Escherichia coli.

`Nc1nccc2ccc(Oc3ccncc3)cc12`: the Inhibition in the assay with Staphylococcus aureus is 12.81%; in the assay with Escherichia coli, 7.44%.

On to `O=C(NCCN1CCCC1)c1cc(NCCCCN2CCC(F)(F)CC2)nc2ccc(Cl)cc12`, for which the Inhibition in the assay on Staphylococcus aureus is 22.5%; in the assay with Escherichia coli, 8.02%.

In the case of `O=C(NC1CCN(c2ccnc3ccccc23)C1)c1cccc(C(F)(F)F)c1` (stereo unspecified), the Inhibition in the assay on Staphylococcus aureus turned out to be 10.7%; with Escherichia coli, 9.38%.

Regarding `CCOc1ccc2cc(-c3nn(CC4CCN(C)CC4)c4ncnc(N)c34)ccc2c1.Cl`, the Inhibition with Staphylococcus aureus is on record as 18.54%; in the assay on Escherichia coli, 8.02%.

As to `O=C(NCc1ccco1)N1CCN(Cc2ccc(Cl)s2)CC1`, the results for the Inhibition in the assay on Staphylococcus aureus and in the assay with Escherichia coli were 6.8% and -3.38%, respectively.

On to `CNC1C(OC2C(OC3C(O)C(O)C(NC(=N)N)C(O)C3NC(=N)N)OC(C)C2(O)C=O)OC(CO)C(O)C1O.CNC1C(OC2C(OC3C(O)C(O)C(NC(=N)N)C(O)C3NC(=N)N)OC(C)C2(O)C=O)OC(CO)C(O)C1O.O=S(=O)(O)O.O=S(=O)(O)O.O=S(=O)(O)O` (stereo unspecified), for which the Inhibition is recorded as 2.48% with Staphylococcus aureus and 8.5% in the assay on Escherichia coli.

For `CCCNC(=O)N1CCC2(CC1)CC(=O)c1cc(C)ccc1O2`, the Inhibition with Staphylococcus aureus was determined as 20.33%; in the assay on Escherichia coli, 10.17%.

Consider `Nc1ncnc2c1ncn2C[C@@H](O)[C@@H](O)C(=O)O` [ERITADENINE], for which the results for the Inhibition in the assay on Staphylococcus aureus and in the assay on Escherichia coli were 13.9% and 8.78%, respectively.
